Hit rate of the full screen: of about 190,000 compounds, about 810 (0.43%) were called active. No stated cut-off is given here; in the data, active means inhibition above about 50%; inactive means the rest. The sample as a whole holds a higher share of actives than the screen did.

The target of this experiment is Mannose-6-phosphate isomerase (Homo sapiens) (UniProt P34949). In words: inhibitors of human PMI, primary screen, biochemical, fluorescence intensity, coupled assay (AID 1209).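 Further: plate controls were DMSO vehicle for no effect and wells lacking substrate for full effect.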 Conditions: purified PMI enzyme, at 20 µM, hits give high values.
Chain of Mannose-6-phosphate isomerase (Homo sapiens) (P34949 whole entry, looked up): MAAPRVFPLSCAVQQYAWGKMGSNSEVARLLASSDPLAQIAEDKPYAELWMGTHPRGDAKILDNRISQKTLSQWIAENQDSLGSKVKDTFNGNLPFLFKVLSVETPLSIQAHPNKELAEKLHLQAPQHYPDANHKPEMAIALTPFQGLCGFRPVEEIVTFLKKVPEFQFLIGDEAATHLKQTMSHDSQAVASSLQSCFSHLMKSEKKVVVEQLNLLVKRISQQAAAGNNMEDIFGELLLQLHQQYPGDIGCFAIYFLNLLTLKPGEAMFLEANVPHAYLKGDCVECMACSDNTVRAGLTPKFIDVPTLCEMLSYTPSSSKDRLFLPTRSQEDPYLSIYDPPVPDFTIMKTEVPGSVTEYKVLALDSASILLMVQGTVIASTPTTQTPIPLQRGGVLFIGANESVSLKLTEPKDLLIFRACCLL
As usually defined, the inhibition is the change of the read-out against control, counted positive when it falls. On to `CC(OC(=O)/C=C/c1cccs1)C(=O)Nc1ccc(S(N)(=O)=O)cc1` (configuration not stated), for which the inhibition is -5.9% (inactive).

As for `COCc1ccc(O)c2ncccc12`, the inhibition is 23.7% (inactive).

As for `Cc1nc(-c2ccc(O)c(O)c2)cs1`, the inhibition is 47% (inactive).

Regarding `CCc1ccc(C(=O)COC(=O)C(Cc2ccccc2)NC(=O)c2ccc(Cl)cc2)cc1` (configuration not stated), the inhibition was 11.2% (inactive).

`CCN1C(=O)c2cccc3c(N)ccc1c23`: the inhibition was 64.7% (active).

For `CC(C(=O)Nc1ncccn1)(c1ccccc1)c1ccccc1`, the inhibition was 0.1% (inactive).

For the compound `COC(=O)CN(c1ccc(Cl)cc1C)S(C)(=O)=O`, the inhibition is 1.2% (inactive).

Consider `CCN(C(=O)c1ccnn1C)c1ccccc1`, for which the inhibition was -6.3% (inactive).

With `CCN(CC)c1ccc(NC(=O)c2cccc(C)c2)cc1S(=O)(=O)Nc1ccccc1OC`, the inhibition is 53.3% (active).

Take `Cc1ccc2c(C(=O)CN3CCN(c4ccccc4)CC3)c(C)[nH]c2c1`: the inhibition is -4.7% (inactive).

As to `Cc1cc(C)c2cc(CNC3CCCC3)c(Cl)nc2c1`, the inhibition was 8.6% (inactive).

On to `Cc1ccc(S(=O)(=O)/N=C2/C=C(Sc3ncn[nH]3)C(=O)c3ccccc32)cc1`, for which the inhibition is 101% (active).

In the case of `Cc1cc(C(C)(C)C)c(O)c(C(C)(C)C)c1`, the inhibition is 0% (inactive).

In the case of `N#Cc1cnn2ccc(-c3ccc4c(c3)CCC4)nc12`, the inhibition was 0.4% (inactive).

For `COc1ccccc1NS(=O)(=O)c1cc(NC(=O)Nc2cccc(C)c2)ccc1N1CCCCC1`, the inhibition was 0.3% (inactive).

For `CCCCCc1nc2c(=O)[nH]c3ccccc3c2o1`, the inhibition was 102% (active).

On to `O=C(c1ccccc1)c1coc2c1C(=O)c1ccccc1C2=O`, for which the inhibition was -42.6% (inactive).

Consider `Cc1ccc(C(=O)CC(=O)c2cc(Cl)ccc2O)cc1`, for which the inhibition is -10.2% (inactive).

As for `CC(=O)/C(N=Nc1c(C)n(C)n(-c2ccccc2)c1=O)=C(\C)O`, the inhibition was -44.4% (inactive).

`COc1ccc(C(=O)Nc2sc3c(c2C#N)CCN(C(C)=O)C3)cc1`: the inhibition is 5.9% (inactive).

`Cc1ccc2cc(C(c3nnnn3C3CCCC3)N3CCOCC3)c(=O)[nH]c2c1C` (configuration not stated): the inhibition was -2.5% (inactive).

As to `CCOc1ccc(NS(=O)(=O)c2ccc(NC(=S)NC(C)=O)cc2)cc1`, the inhibition was 4.1% (inactive).

In the case of `CN(CCO)c1cc(N2CCCCC2)c2nonc2c1[N+](=O)[O-]`, the inhibition was -0.9% (inactive).

On to `COc1ccc(NC(=O)CSc2nc3sc(C)c(C)c3c(=O)n2Cc2ccco2)cc1`, for which the inhibition was 7.7% (inactive).

Consider `Cc1cc2cc(CN(CC3CCCO3)C(=S)NCc3ccco3)c(=O)[nH]c2cc1C` (configuration not stated), for which the inhibition was 9% (inactive).

With `COc1ccc(C(=O)Nc2ccc(Cl)c(S(=O)(=O)Nc3ccccc3OC)c2)cc1`, the inhibition is 16.8% (inactive).

In the case of `Cc1cc(C)n(-c2cc(N3CCN(S(=O)(=O)c4ccc(Br)cc4)CC3)ccc2[N+](=O)[O-])n1`, the inhibition was 13.5% (inactive).

In the case of `Cc1ccc(-c2nc3ncccc3o2)cc1NC(=O)COc1ccccc1`, the inhibition was 3.5% (inactive).

In the case of `Cn1c(N=Nc2ccc(N3CCOCC3)cc2)[n+](C)c2ccccc21`, the inhibition is 15.1% (inactive).

As to `CCCCCNC(=O)c1ccc2c(=O)n(CCOC)c(=O)[nH]c2c1`, the inhibition is -5.7% (inactive).

Turning to `O=C(Nc1ccccc1NC(=O)NC1CCCCC1)NC1CCCCC1`, the inhibition was 6% (inactive).

As for `Cc1cccc(CSC2=NCCN2C(=O)C2CC2)c1`, the inhibition is 5.8% (inactive).

Turning to `Clc1ccc(CSc2ncn[nH]2)cc1`, the inhibition is 7.1% (inactive).

As to `Cc1cccc(/C(N)=N/OC(=O)C23CC4CC(CC(C4)C2)C3)c1`, the inhibition is 9% (inactive).

`N#Cc1c(NCCCO)nc(NCc2ccccc2)c2c1CCN(Cc1ccccc1)C2`: the inhibition is 56.3% (active).

For `O=C(NCc1ccncc1)Nc1cc(Cl)ccc1Cl`, the inhibition is 8.5% (inactive).

For `CCCCn1c(-c2sccc2C)n[nH]c1=S`, the inhibition was 8.1% (inactive).

For the compound `O=C(Nc1ccc(N=Nc2ccccc2)cc1)c1ccc(Cl)cc1Cl`, the inhibition is 57.5% (active).

On to `COc1ccccc1NS(=O)(=O)c1cc(NC(=O)Nc2ccc(Cl)cc2Cl)ccc1N1CCCCC1`, for which the inhibition was 2% (inactive).

Consider `Oc1cccc(NC(=S)Nc2ccc(SC(F)F)cc2)c1`, for which the inhibition is 18.1% (inactive).

Turning to `COc1ccc(NC(=S)N(Cc2cccc(Br)c2)CC2CCC(C(=O)O)CC2)cc1` (configuration not stated), the inhibition is -6.9% (inactive).

With `COC(=O)c1c(-c2cccc(OC)c2)csc1N`, the inhibition was 30% (inactive).

On to `C=CCOc1cccc(CNc2ccc3[nH]c(=O)[nH]c3c2)c1`, for which the inhibition is 17.8% (inactive).

On to `COc1ccc(NS(=O)(=O)c2ccc(N3CCCC3)c(NC(=S)Nc3cccc(S(=O)(=O)N(C)C)c3)c2)cc1`, for which the inhibition is 69.9% (active).

For `CCN(CC)CCCn1c(C)cc2c(c1=O)C(c1cc(OC)c(OC)cc1OC)C(C#N)=C(N)O2` (configuration not stated), the inhibition was -0.8% (inactive).

With `COc1cc2c(C#N)c(N3CCc4ccccc4C3)nc(N)c2c(N)n1`, the inhibition is 64.3% (active).

As to `Oc1ccccc1C(=S)N1CCN(c2cccc(Cl)c2)CC1`, the inhibition was 22.1% (inactive).

On to `CCCC(=O)N1c2ccccc2C(=C2SC(C(=O)OC)=C(C(=O)OC)S2)C(=S)C1(C)C`, for which the inhibition is 62.1% (active).

In the case of `Cn1c(=O)cc(-c2ccccc2)c2ccccc21`, the inhibition is 1.5% (inactive).

`CCOc1cc(C2CC(=O)N3CN(C4CCCCC4)CSC3=C2C#N)ccc1O` (configuration not stated): the inhibition was 54.5% (active).

As to `COC(=O)c1c(NC(=O)c2cccnc2)sc(C)c1C`, the inhibition was -4.9% (inactive).

Take `Oc1ccc(/C=N/N(Cc2ccccc2)c2ccccc2)c(O)c1O`: the inhibition is 76.6% (active).

Turning to `COc1ccc(C)cc1NC(=O)c1nnn(CCc2ccccc2)c1N`, the inhibition was 8.1% (inactive).

In the case of `COc1ccc(CCNC(=O)CSc2ccc3ccccc3c2)cc1OC`, the inhibition was 1.7% (inactive).

`CN(C)Cc1c(O)ccc2c3c(c(=O)oc12)CCCCC3`: the inhibition is -0.4% (inactive).

Consider `O=C(Nc1nc(-c2ccncc2)cs1)C1COc2ccccc2O1` (configuration not stated), for which the inhibition is 61.7% (active).

Consider `CCOC(=O)COc1ccc2c(C#N)c3ccccn3c2c1`, for which the inhibition is 41.4% (inactive).

Regarding `CCOc1ccc(OCC)c(NC(=O)CN2CCN(c3cccc(C)c3)CC2)c1`, the inhibition was 16.7% (inactive).

`COc1ccc2nc(/N=C\N(C)C)sc2c1`: the inhibition is 7% (inactive).

Turning to `CCCSc1cc(NCCOC(C)=O)c([N+](=O)[O-])c2nonc12`, the inhibition is 27.6% (inactive).

For the compound `CCOC(=O)c1sc(NC(=O)/C=C/c2ccccc2)nc1C`, the inhibition is -6.9% (inactive).

Take `CCOC(=O)c1c(NC(=O)Nc2cccc(Cl)c2)sc(C)c1C`: the inhibition was -4.2% (inactive).

Consider `CS(=O)(=O)N1CCN(C2CCN(Cc3ccccc3)CC2)CC1`, for which the inhibition is -0.6% (inactive).

For `COc1ccc2c(c1)-c1nc(/N=C/c3cccc(OC)c3O)sc1CC2`, the inhibition is 65.8% (active).

For `Cc1ccc(C(=O)Nc2ccccc2OC(F)F)cc1`, the inhibition was -0.1% (inactive).

`CCc1ccc(C(=O)COC(=O)CNC(=O)c2ccco2)cc1`: the inhibition is -5.4% (inactive).

On to `O=C1NC(=S)S/C1=C/c1ccc(N2CCOCC2)o1`, for which the inhibition is -25.3% (inactive).

As to `CO[C@H]1C=CO[C@@]2(C)Oc3c(C)c(O)c4c(O)c(c5c(nc6cc(C)ccn65)c4c3C2=O)NC(=O)C(C)=CC=C[C@H](C)[C@H](O)[C@@H](C)[C@@H](O)[C@@H](C)[C@H](OC(C)=O)[C@@H]1C`, the inhibition is 13.9% (inactive).

In the case of `CN(C)S(=O)(=O)c1cccc(NC(=S)Nc2ccc3cn[nH]c3c2)c1`, the inhibition is 44.4% (inactive).

With `Cc1cc(C)nc(Nc2n[nH]c(-c3ccccc3C)n2)n1`, the inhibition was 3.4% (inactive).

Turning to `O=S(=O)(Nc1cc(Sc2cccc3cccnc23)c(O)c2ccccc12)c1ccc(F)cc1`, the inhibition was 2.1% (inactive).

For `O=C(NCc1ccco1)c1cccc(Nc2nc3ccc(Br)cc3[nH]2)c1`, the inhibition was 22% (inactive).

As for `CCn1c(CCc2ccccc2)n[nH]c1=S`, the inhibition was -3% (inactive).

For `CCOC(=O)c1ccc(N/C(=N\S(=O)(=O)c2ccccc2C)c2ccccc2)cc1`, the inhibition is 10.9% (inactive).

For the compound `CCCNC(=O)c1ccccc1NC(=O)c1ccccc1SC`, the inhibition was 0.3% (inactive).

As to `Fc1cccc(Cl)c1CNc1ccc(N2CCCC2)cc1`, the inhibition was 87.2% (active).

As for `Cc1onc(-c2ccccc2)c1C(=O)Nc1nnc(COc2ccc(Cl)cc2)s1`, the inhibition was 76.2% (active).

Turning to `O=C(C1CCN(Cc2ccccc2)CC1)N1CCCC1`, the inhibition was -5.2% (inactive).

`CCc1nnc(NC(=O)CSc2nnc(CNc3ccc(Cl)cc3)o2)s1`: the inhibition is 9.1% (inactive).

As for `C[C@]12CC[C@@H]3c4cc(O)c(O)cc4CC[C@H]3[C@@H]1CC[C@@H]2O`, the inhibition was 51.8% (active).

For `CCOC(=O)c1nn(-c2ccc(OC)cc2)c(=O)c2c(N)scc12`, the inhibition was 46.8% (inactive).

On to `CN(C)C=Nc1c(Br)cc(Br)c2nonc12`, for which the inhibition was 70.8% (active).

Take `O=[n+]1c2c(n([O-])c3cc(F)ccc31)CCCC2`: the inhibition was 5.7% (inactive).

Take `Cc1ccc(-c2ccc(/C=N/N=C3/NC(=O)C(CC(=O)O)S3)o2)c([N+](=O)[O-])c1` (configuration not stated): the inhibition was 30.5% (inactive).

On to `Cc1ccccc1NC(=O)N1CCC(C(=O)c2ccc(F)cc2)CC1`, for which the inhibition is -0.8% (inactive).

On to `CCCn1c(NCc2ccccc2NS(=O)(=O)c2ccc(C)cc2)nc2ccccc21`, for which the inhibition was 27.9% (inactive).

Consider `O=C(C1CCN(S(=O)(=O)c2cccc3cccnc23)CC1)N1CCN(c2ccccc2)CC1`, for which the inhibition is 13.6% (inactive).

As to `CCOC(=O)c1c(-c2ccc(C)s2)csc1N`, the inhibition was 62.1% (active).

`Cc1sc(NC(=S)NC(=O)c2ccco2)c(C#N)c1C`: the inhibition was 4.5% (inactive).

`Cc1[nH]n(-c2ccccc2)c(=O)c1C=Nc1ccc(S(=O)(=O)N(C)C)cc1`: the inhibition was -3.8% (inactive).

As for `CC(=O)c1c(C)nc(-c2ccc(OCC(=O)Nc3ccccc3)cc2)n1O`, the inhibition was -7.9% (inactive).

With `CCOc1ccc(C2CC(c3cccc(C)c3)n3ncnc3N2)cc1` (configuration not stated), the inhibition is 2.6% (inactive).

As for `COc1cc(-c2nnc(SCc3cc(=O)oc4cc(O)c(O)cc34)o2)cc(OC)c1OC`, the inhibition was 60.1% (active).

As for `Cc1cc(=O)n2cccc(O)c2n1`, the inhibition is 71% (active).

Turning to `Nc1nc(-c2ccccc2)c(-c2ccccc2)s1`, the inhibition was -1.1% (inactive).

As for `CC1(C)CC(N2CCCCC2)=CC(=[N+]2CCCCC2)C1`, the inhibition is 34.9% (inactive).

As for `CCN(CC)C(=O)c1c(NC(=O)c2ccccc2)sc(C)c1C`, the inhibition is -0.5% (inactive).

Values taken from PubChem BioAssay AID1209 (Sanford-Burnham Center for Chemical Genomics, 2008).
